Laboratory results published in PubChem BioAssay (NCATS).
Results filed as inconclusive are left out. The source made the active and inactive calls. Calls come from the whole dose curve; as a rule, active = well fitted cell-killing curve with a large enough effect; inconclusive = small, poorly fitted or top-dose-only effect, or effect the other way; inactive = flat fitted curve, though single readings scatter.
% is set by controls: 0 for no effect and ±100 for the full control effect; potency is the fitted concentration of half-maximal effect.

The compounds below were run on CAOV3 (assay: Primary qHTS to identify gynecologic anti-cancer compounds using libraries of approved drugs and bioactive compounds (AID 1345084; note: nearly all actives have a fitted effect of over 55% in size)). Details: Gynecologic cancer cell panel viability, ATPlite luminescence, 48 h; series mostly up to 57.5 µM; activity change, negative = cytotoxicity: at the top concentration.
From the text: National Center for Advancing Translational Sciences [NCATS] Assay Overview: Chemotherapeutic drug responses vary from cancer to cancer and from patient to patient. These variations could be caused by a number of factors including patient genomic background, tumor mutations, tumor heterogeneity, and aspects of drug treatment. Chemotherapeutic drug resistance is also a common issue and can lead to ineffective treatment and patient death. Here we have profiled the cell killing effects of thousands of compounds to characterize the responses in three gynecological cancers, identify cancer-selective compounds, and understand the diversity of responses to these compounds from pan-cancer suppressors to single cell line selective compounds. In this assay, we screened a 7,914 compound drug library that included approved drug and bioactive compounds in six ovarian, three cervical, and […] placental cancer cell lines using the ATPlite assay for cell viability. […] The cervical cancer cell lines included HeLa, Ca Ski, and C-33 A. The placental cancer cell lines included JEG-3. HEK 293T cells were used as the control cell line to determine the selectivity index. ATPlite is a luminescence based assay reliant on the conversion of a luciferase substrate to light in the presence of ATP. As a cytotoxic compound will suppress growth and decrease the number of cells, the concentration of ATP will decrease, and less light signal will be detected in the well.
Assay Protocol Summary: 1,000 cells in 4 uL of media were dispensed into white, solid bottom 1536-well plates using a Multidrop Combi (Thermo Scientific). The Assay plates were incubated for 16 hours at 37 C with 5% CO2 in assay plates, followed by the addition of 23 nL of DMSO or drug dissolved in DMSO. Each compound was assayed in five concentrations (0.092, 0.46, 2.3, 11.5, and 57.5 uM), using the automated Wako 1536 Pin Tool workstation and incubated at 37 C with 5% CO2 48 hours. 4 uL of ATPlite, the ATP monitoring reagent, was then added to the each well of the assay plates using the Multidrop Combi reagent dispenser followed by incubation for 15 minutes at room temperature. The resulting luminescence was measured using the ViewLux plate reader.
`CC(=O)N(C)c1cccc(-c2ccnc3c(C(=O)c4cccs4)cnn23)c1` was tested, and the “activity change, negative = cytotoxicity” value was 4.64% (inactive). `O=[N+]([O-])c1ccc([As](=O)(O)O)cc1` was tested, and the “activity change, negative = cytotoxicity” value was -8.9% (inactive). In the case of `Cc1[nH]nc2ccc(-c3cncc(OC[C@@H](N)Cc4c[nH]c5ccccc45)c3)cc12`, the Potency is reported as 1.12 µM (active). In the case of `CC(=O)NCCc1c[nH]c2ccccc12`, the “activity change, negative = cytotoxicity” value is reported as 15.9% (inactive). With `Oc1ccc2c3c1O[C@H]1[C@@H](O)C=C[C@H]4[C@@H](C2)NCC[C@@]341` the “activity change, negative = cytotoxicity” value was 2.75% [at 116 µM] (inactive). In the case of `CCNC(=O)CC1N=C(c2ccc(Cl)cc2)c2cc(OC)ccc2-n2c(C)nnc21` (stereo not given), the “activity change, negative = cytotoxicity” value is reported as 33.7% (inactive). `COC(=O)c1cncn1C(C)c1ccccc1` (stereo not given) was tested, and the “activity change, negative = cytotoxicity” value was -1.27% (inactive). With `CC(C)(C)C(O)C(Oc1ccc(Cl)cc1)n1cncn1` (stereo not given) the “activity change, negative = cytotoxicity” value was -0.323% [at 116 µM] (inactive). For `COC1=C[C@@H]2[C@@H]3Cc4ccc(OC)c(O)c4[C@]2(CCN3C)CC1=O`, the “activity change, negative = cytotoxicity” value was 8.41% (inactive). For `Nc1ccc(Cl)cc1`, the “activity change, negative = cytotoxicity” value was 1.81% [at 116 µM] (inactive). `CCCCCCCCCC(CC)c1ccc(S(=O)(=O)O)cc1` (stereo not given) was tested, and the “activity change, negative = cytotoxicity” value was -3.47% [at 116 µM] (inactive). With `O=C(O)c1cc(Oc2ccc(C(F)(F)F)cc2Cl)ccc1[N+](=O)[O-]` the “activity change, negative = cytotoxicity” value was 0.0653% (inactive). With `CC(C)(C)NC[C@H](O)c1ccc(O)cc1Cl` the “activity change, negative = cytotoxicity” value was 35.3% (inactive). In the case of `CC1(N2CCC(n3c([C@@H]4CCCNC4)nc4ccccc43)CC2)CCCCCCC1`, the Potency is reported as 8.91 µM (active). For `CC(C)N(CCNC(=O)CN1CCCC1=O)C(C)C`, the “activity change, negative = cytotoxicity” value was 7.12% (inactive). `CN1CCN(c2ccc([N+](=O)[O-])c3no[n+]([O-])c23)CC1` was tested, and the “activity change, negative = cytotoxicity” value was -20.2% (inactive). For `COC(C)(C)CCCC(C)C/C=C/C(C)=C/C(=O)OC(C)C` (stereo not given), the “activity change, negative = cytotoxicity” value was -0.0184% (inactive). For `CC(=O)Nc1ccc(OC[C@](C)(O)C(=O)Nc2ccc([N+](=O)[O-])c(C(F)(F)F)c2)cc1`, the “activity change, negative = cytotoxicity” value was 2.43% (inactive). For `CC(C)NCC(O)c1ccc([N+](=O)[O-])cc1` (stereo not given), the “activity change, negative = cytotoxicity” value was 5.04% (inactive). `O=C(Oc1ccc([N+](=O)[O-])cc1)N1CCC(C(O)(c2ccc3c(c2)OCO3)c2ccc3c(c2)OCO3)CC1` was tested, and the “activity change, negative = cytotoxicity” value was -6.27% (inactive). `O=C1C(I)=CC(=C(c2cc(I)c(O)c(I)c2)c2ccccc2C(=O)O)C=C1I` was tested, and the “activity change, negative = cytotoxicity” value was 19.7% (inactive). For `CCCCCCCCc1ccc(O)cc1`, the “activity change, negative = cytotoxicity” value was -20.8% [at 116 µM] (inactive). With `O=C(O)COc1ccccc1` the “activity change, negative = cytotoxicity” value was -7.73% (inactive). `CCOP(=O)(NC(C)C)Oc1ccc(SC)c(C)c1` (stereo not given) was tested, and the “activity change, negative = cytotoxicity” value was 6.48% [at 116 µM] (inactive). In the case of `O=C(NCC1CCOCC1)c1cnc(Nc2ccc(Cl)cc2Cl)nc1C(F)(F)F`, the “activity change, negative = cytotoxicity” value is reported as -1.47% (inactive). `CCNC(=O)C[C@@H]1N=C(c2ccc(Cl)cc2)c2cc(OC)ccc2-n2c(C)nnc21` was tested, and the “activity change, negative = cytotoxicity” value was -3.11% (inactive). `CS(=O)(=O)c1ccc(C(=O)C2C(=O)CCCC2=O)c([N+](=O)[O-])c1` was tested, and the “activity change, negative = cytotoxicity” value was -2.31% [at 116 µM] (inactive). `CCCCC(CC)COC(=O)c1ccccc1C(=O)OCC(CC)CCCC` (stereo not given) was tested, and the “activity change, negative = cytotoxicity” value was 2.48% [at 116 µM] (inactive). `CC[N+]1(CCOC(=O)C(O)(c2ccccc2)c2ccccc2)CCCCC1` was tested, and the “activity change, negative = cytotoxicity” value was 24.6% (inactive). For `CC(N[C@H]1C[C@H]1c1ccccc1)c1ccc2c(c1)OCCO2` (stereo not given in full), the “activity change, negative = cytotoxicity” value was 9.41% (inactive). In the case of `COc1ccc(N(C(=O)Oc2c(C)cccc2C)c2ccnc(Nc3ccc(N4CCN(C)CC4)cc3)n2)c(OC)c1`, the “activity change, negative = cytotoxicity” value is reported as 0.235% (inactive). For `O=[N+]([O-])c1cc([N+](=O)[O-])c2ccccc2c1`, the “activity change, negative = cytotoxicity” value was 3.44% [at 116 µM] (inactive). For `O=S(=O)(O)C(F)(F)C(F)(F)C(F)(F)C(F)(F)F`, the “activity change, negative = cytotoxicity” value was -3.59% [at 116 µM] (inactive). For `O=S(=O)(O)C(F)(F)C(F)(F)C(F)(F)C(F)(F)C(F)(F)C(F)(F)C(F)(F)C(F)(F)F`, the “activity change, negative = cytotoxicity” value was 24.4% [at 116 µM] (inactive). For `O=C(N[C@@H](COc1ccc2[nH]c(=O)[nH]c2c1)c1ccccc1)c1cccn(Cc2ccc(F)c(F)c2)c1=O`, the “activity change, negative = cytotoxicity” value was -43.2% (inactive). `O=C(Nc1ccccc1-c1ccc(Cl)cc1)c1cccnc1Cl` was tested, and the “activity change, negative = cytotoxicity” value was 0.564% [at 116 µM] (inactive). With `CCO/N=C(\CC)C1=C(O)CC(c2c(C)cc(C)cc2C)CC1=O` (stereo not given) the “activity change, negative = cytotoxicity” value was 1.28% [at 116 µM] (inactive). In the case of `Nc1ccc(Cl)cc1N`, the “activity change, negative = cytotoxicity” value is reported as -12% [at 116 µM] (inactive). In the case of `CCN(CC)C(=O)c1ccc(C2=CC3(CCNCC3)Oc3cccc(O)c32)cc1`, the “activity change, negative = cytotoxicity” value is reported as 1.09% (inactive). With `O=C(O)CCCOc1ccc(Cl)cc1Cl` the “activity change, negative = cytotoxicity” value was -0.546% [at 116 µM] (inactive).
